High-throughput results from PubChem.
The entries come from a sample that favours hits as a whole.
Pf Dd2 inh = blocks in vitro growth of P. falciparum Dd2 | 120,000 tested, 4.3% active | Potency, µM (titrated, usually from 28.9 µM), inactives show at the highest dose activity, negative = inhibition, actives largely listed as inhibitors | P. falciparum Dd2 growth, SYBR Green, 72 h; active = well fitted inhibition curve with a large enough effect;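 also: plate controls were DMSO vehicle for no effect and reference drug for full effect; nearly all actives have a fitted effect of over 65% in size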
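Readout: SYBR Green fluorescence, 485 nm excitation, 535 nm emission, after ~16 h lysis at 37C. Before that, Dd2-infected red cells (2.5% hematocrit) grew 72 h with compound, 29 uM top final concentration.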
Active calls of the source: *; i = inactive; [ ] = dose if it differs, or a comment. Potency is read from the fitted curve at half-maximal effect.

SMILES | Pf Dd2 inh
CCOc1ccccc1N1CC(c2nc3ccccc3n2Cc2c(C)cc(C)cc2C)CC1=O (configuration not stated) | 28.5%
Cc1cc(C(=O)N2CCC3(CC2)NCCc2c3[nH]c3ccccc23)n(C)n1 | i
COc1ccc(CNC(=O)CC[C@H]2CNC(=O)[C@@H]3[C@@H](CCN3Cc3ccc(F)cc3)N2C)cc1 | 1.1%
CC(C)NC(=O)C[C@@H]1c2nc(NC(=O)c3ccc(F)cc3)sc2C[C@@H]2[C@](C)(CO)[C@H](O)CC[C@]21C | i
COc1ccc(-c2cc3c(ccn3C(C)C)c(C(=O)NCc3c(C)cc(C)[nH]c3=O)n2)cn1 | 6.31µM*
COc1ccc(CN2CCC3(CC2)NC(=O)c2ccccc2O3)cc1 | 12.6µM*
CC(C)C1=NOC2(CCCN(C(=O)c3ccccc3)C2)C1 (configuration not stated) | 9.2%[44.1 µM]
CCOc1ccc(CCNC(=O)CCc2c(C)nc3c(c(C)nn3-c3ccccc3)c2C)cc1OCC | 7.94µM*
Cc1ncc(C(=O)NC(c2ccccc2)c2nnc(N)s2)c(=O)[nH]1 (configuration not stated) | -0.9%
COc1ccc(OC)c(CN2CC(Oc3ccccc3C(=O)NCc3ccccc3)C2)c1 | 1.78µM*
COc1ccccc1NC(=O)N1C[C@@H](F)C[C@H]1C(=O)N1CCc2ccccc2C1 | 8.91µM*
CN(CC1CCOCC1)C(=O)Nc1ccccc1F | 3.9%
CN(C)c1cccc(C(=O)NC2CCN(c3cc(-c4ccc(Cl)cc4)[nH]n3)C2)c1 (configuration not stated) | 7.94µM*
CC1=C[C@@H](CNC(=O)CCCC(=O)O)[C@H](C(C)C)C[C@H]1Cc1nc2ccccc2[nH]1 | -19.2%[44.1 µM]
O=C(NCCN1CCOCC1)C1CN(S(=O)(=O)c2ccccc2)CC12CCCCC2 (configuration not stated) | 3.98µM*
CC(C)NC(=O)N1CCC2(CC1)CC(CC(=O)O)CCO2 (configuration not stated) | -3.6%
C=CCN1C[C@@H]2CN(C(=O)C(C)(C)NC(C)=O)C[C@]2(C(=O)O)C1 | -8.5%
COCCC(=O)N1CCc2oc(C)c(C(=O)N(C)C)c2C1 | -12.8%
O=c1c2ccccc2nc2sc(Nc3cccc(C(F)(F)F)c3)nn12 | -11.1%
Cc1ccccc1Cn1c(SCc2ccc(C(=O)NC3CCCCC3)cc2)nc2ccncc21 | -16.5%
CCOc1ccc(NC(=O)c2cc(S(=O)(=O)N3CCOCC3)ccc2F)cc1 | i
COc1ccc(Cl)cc1NC(=O)CCC1CCCN(C(=O)CCc2scnc2C)C1 (configuration not stated) | -23.3%
COCC1(c2nc(C3CCOCC3)nn2C(C)(C)C)CC1 | 5.9%
Cc1ccc(NC(=O)c2cc(S(=O)(=O)N3CCCC3)c[nH]2)c(C)c1 | i
COc1ccc(-c2nc3c(c(SCC(=O)Nc4ccccc4F)n2)Cc2cc(C)ccc2O3)cc1 | 18.5%
SMILES | Pf Dd2 inh
Cc1cc(C(=O)N[C@@H]2CCOC[C@H]2OCC(=O)O)sc1-c1ccccc1 | 2.0%
CCCN(CC1CCOC1)C(=O)Nc1cccc(Cl)c1 (configuration not stated) | i[5.79 µM]
Cc1cc2nc3n(c(=O)c2n1CC(=O)Nc1ccc(F)c(Cl)c1)CCCC3 | 153.0%
CNC(=O)[C@@H](C1CC1)N1CCC[C@H]1C(=O)NCc1ccccn1 | 19.3%[44.1 µM]
O=C(O)C1=NOC2CN(C(=O)C3CCCCC3)CC12 (configuration not stated) | -7.2%[44.1 µM]
CC1(C)[C@H](Cc2cc(CN3CCCCC3)on2)C[C@@H]1NC(=O)c1ccccc1 | -5.1%[44.1 µM]
Cc1ccc(NC(=O)c2cc(S(=O)(=O)NCCc3ccc(Cl)cc3)ccc2F)cc1 | i
CN(Cc1cccnc1)C1CN(C(=O)C2CCCC2)C1 | 11.6%
CC(C)=CCC1(CO)CCCN(Cc2cc(=O)n3cc(C)sc3n2)C1 (configuration not stated) | -18.2%
CCCNC(=O)N1CCC(O)(c2csc(CN3CCN(C)CC3)n2)CC1 | i
O=C(c1ccccc1F)N1CCC(c2nn(Cc3ccccc3)c(=O)[nH]2)CC1 | 26.6%
Cc1ccc(C(=O)NC[C@H]2O[C@@H](CC(=O)N3CCOCC3)[C@H](O)[C@@H]2O)cc1 | 9.0%[44.1 µM]
O=C(O)C1(c2ccccc2)CCN(S(=O)(=O)c2cccc(C(F)(F)F)c2)CC1 | 5.9%
CC(C)(C)c1ccc(C(=O)Nc2c(C(=O)c3ccc(F)cc3)oc3ccccc23)cc1 | 8.91µM*
COc1cccc(C2C(C(=O)Nc3ccc(Cl)cc3)=C(C)Nc3nc4ccccc4n32)c1 (configuration not stated) | -22.0%
COCCN1C(=O)c2cccn2CC1CNC(=O)CC(C)C (configuration not stated) | 1.1%
O=C(NCc1ccco1)C1CCN(C(=O)c2ncn3c2COC(c2ccccc2)C3)CC1 (configuration not stated) | -15.0%
Cc1cc(C)c(NC(=O)Nc2ccc3snnc3c2)c(C)c1 | i
CCOC(=O)c1cc(-c2ccc(C)cc2)n(CCCC(=O)Nc2cc(C)ccc2C)c1 | 11.2µM*
O=C(Nc1cccc(-c2nnc3n2CCCC3)c1)c1nccc2ccccc12 | 4.47µM*
